Experimental findings from PubChem BioAssay (Tox21) are described below.

Test [1] can be described thus: qHTS assay to identify small molecule agonists of the hypoxia (HIF-1) signaling pathway - cell viability counter screen (AID 1224844; calls by dose curve; further: nearly all actives have a fitted effect of over 50% in size; further: potency means the concentration at half of the fitted maximal effect). The gist of the method: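 CellTiter-Glo luminescence read-out, 30 min RT, taken in the same wells as the beta-lactamase HRE reporter assay; HRE-bla ME-180 cells, 0.5% dialyzed FBS, 17 hr compound treatment at 37C, 5% CO2.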
For orientation: qHTS replaces the single test concentration by a dilution series.

Test [2] is described as follows: qHTS assay to identify small molecule agonists of H2AX (AID 1224845; active means well fitted activation curve with a large enough effect in the signal ratio in the repeat runs, not every such curve was filed as active; the % refers to the signal ratio; further: potency means the concentration at half of the fitted maximal effect). The gist of the method:
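Phospho-H2AX Ser139 measured by HTRF (ex 320 nm; em 665 and 620 nm) after 24 hr antibody incubation. Compounds, 15 concentrations, 0.76% DMSO, were applied to CHO-K1 cells for 3hr at 37C before lysis.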

The nature of test [3]: qHTS assay to identify small molecule agonists of the hypoxia (HIF-1) signaling pathway (AID 1224846; active means well fitted activation curve with a large enough effect in the signal ratio in the repeat runs, not every such curve was filed as active; the % refers to the signal ratio). The gist of the method:
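Beta-lactamase FRET read-out (CCF4-AM substrate) from ME-180 cells carrying an HRE-driven bla reporter, after 17 hrs compound exposure at 37C/5% CO2. Cells were seeded at 2,000 per well in 0.5% dialyzed FBS medium and preincubated 5 hrs.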

Test [4] in a line: qHTS assay to identify small molecule agonists of the estrogen related receptor (ERR) signaling pathway from Tox21 library (AID 1224849; calls by dose curve; further: nearly all actives have a fitted effect of over 15% in size). The conditions noted are these: ERR reporter cell line, ONE-Glo luciferase, 18 h. The gist of the method:
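Luminescence readout (ONE-Glo, 30 min RT) after 18 h compound exposure at 37 C of NTP-supplied ERR reporter cells; cells were plated 6 h before compound addition by pin tool.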

Test [5] in a line: qHTS RealTime-Glo MT Cell Viability Assay in HEK293 cells - 32 hour (AID 1224868). Further: nearly all actives have a fitted effect of over 50% in size. Further: potency means the concentration at half of the fitted maximal effect. The gist of the method: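 Luminescence generated by NanoLuc from substrate produced by living HEK293 cells served as the viability signal. Each value reflects the reading at its stated time point during continuous 40 h compound exposure at 37 C.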
Test [6] is described as follows: A CellTox Green Cytotoxicity Assay to monitor cytotoxicity in HEK293 cells - 0 hour (AID 1224869). Further: nearly all actives have a fitted effect of over 50% in size. The gist of the method: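 Read-out: fluorescence of a cell-impermeant cyanine dye staining DNA of dead cells, proportional to cytotoxicity. HEK293, 600 cells/well with reagent, compound (23 nL DMSO) added after 5 h; reads at 0, 8, 16, 24, 32, 40 h.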
Test [7] in a line: qHTS RealTime-Glo MT Cell Viability Assay in HepG2 cells - 40 hour (AID 1224870). Further: nearly all actives have a fitted effect of over 50% in size. Further: potency means the concentration at half of the fitted maximal effect. The gist of the method:
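Real-time viability: cells seeded at 600 per well together with NanoLuc and cell-permeant prosubstrate, compounds added after 5 h incubation. Luminescence tracked at 0, 8, 16, 24, 32 and 40 h of exposure.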

Test [8] in a line: qHTS assay to identify small molecule agonists of H2AX - cell viability counter screen (AID 1224847; calls by dose curve; further: nearly all actives have a fitted effect of over 30% in size; further: potency means the concentration at half of the fitted maximal effect). The gist of the method:
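Viability of CHO-K1 (wild type) cells after 3 hr compound exposure was measured by CellTiter-Glo luminescence.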

A short description of test [9]: qHTS assay to identify small molecule antagonists of the estrogen related receptor (ERR) signaling pathway from Tox21 library (AID 1224848). Further: nearly all actives have a fitted effect of over 50% in size. Further: potency means the concentration at half of the fitted maximal effect. The gist of the method: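 ERR cell line, 2,000 cells/well. 6 h settle, then compound (DMSO) added; 18 h at 37 C; ONE-Glo luminescence after 30 min RT.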
A short description of test [10]: qHTS RealTime-Glo MT Cell Viability Assay in HepG2 cells - 24 hour (AID 1224867). Further: nearly all actives have a fitted effect of over 50% in size. Further: potency means the concentration at half of the fitted maximal effect. The gist of the method: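 Tox21 10K library screened in qHTS format on HepG2 cells carrying RealTime-Glo reagents. Compounds were added after a 5 h preincubation, and the luminescent signal from continuous culture was measured repeatedly during 40 h treatment.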

Where “and” joins values, the source holds several entries; their conditions need not be identical. Equal entries are not always repeated. Inconclusive results are not listed. A structure can be active in one record and inactive in another. Calls of active or inactive are those of the source. Unless noted, the call rests on the fitted dose curve; in most records, active means well fitted curve in the direction sought with a large enough effect in the repeat runs; inconclusive means weak or mixed curves; inactive means no such curve, though single readings can be large; an effect the other way counts as inactive or inconclusive.
On the % scale 0 is the no-effect control and ±100 the full control effect.

Take `CC1(C)C(C(=O)OC(C#N)c2cccc(Oc3ccccc3)c2)C1(C)C` (configuration not stated): the Potency entry in [1], in test [2], in test [5], in test [6] and in test [7] was “inactive” in each case. In addition, in test [3], the molecule was called inactive. For the same molecule, in [4] (at 92.4 µM (top of the series)), the activity change, positive = activation was -46.1% (inactive) and -24.4% (inactive).
For `O=[N+]([O-])/N=C1\NCCN1Cc1ccc(Cl)nc1`, the Potency entry in test [1], in test [8], in test [9], in [5], in [6] and in [7] was “inactive” each time. Moreover, the molecule was called inactive in test [3]. Also, the activity change, positive = activation in test [4] (at 42.5 µM (top of the series)) is 0.753% (inactive); in [4] (at 92.4 µM (top of the series)), -0.637% (inactive).
In the case of `c1ccc2c(c1)Nc1ccccc1S2`, the Potency result in test [1], in test [8], in [9], in [10], in test [6] and in [7] was “inactive” throughout. Also, in test [3], the outcome was inactive. Further, the activity change, positive = activation is -0.479% (inactive) in test [4] (at 42.5 µM (top of the series)) and -21.3% (inactive) in test [4] (at 92.4 µM (top of the series)). The Potency in test [5] was 11 µM (active) and 13.4 µM (active).
Take `CC(C)(c1ccccc1)c1ccc(O)c(C(C)(C)c2ccccc2)c1`: the Potency is 21.7 µM (active) and 21.9 µM (active) in test [1]; 39.7 µM (active) in test [2]; 28.1 µM (active) and 56.6 µM (active) in [8]; 42.9 µM (active) and 48.6 µM (active) in [9]; 54.4 µM (active) and 43.6 µM (active) in test [10]; 19.3 µM (active) and 30.9 µM (active) in [5]. In addition, the Potency in [7] is 49 µM (active). In addition, the activity change, positive = activation in test [4] (at 92.4 µM (top of the series)) is -71.4% (inactive) and -64.9% (inactive). Moreover, in [6], the Potency entry is “inactive”.
With `CCCCCCCC[N+](C)(CCCCCCCC)CCCCCCCC`, the Potency in test [1] is 15.5 µM (active) and 9.79 µM (active) and 19.5 µM (active); in test [2] it was “inactive and 17.9 µM (active)”; in test [8], 44.9 µM (active) and 567 nM (active) and 35.7 µM (active); in test [5], 218 nM (active) and 138 nM (active) and 1.55 µM (active); in test [7] it was 9.75 µM (active) and 15.5 µM (active) and 8.71 µM (active). Also, the Potency entry in [6] is “inactive”.
As for `CC1=C(C(=O)Nc2ccccc2)SCCO1`, the Potency entry in [1], in test [8], in [10], in test [5], in [6] and in test [7] was “inactive” each time. For the same molecule, the outcome in [3] was inactive. Moreover, in [4] (at 92.4 µM (top of the series)), the activity change, positive = activation was -23.3% (inactive) and -26.7% (inactive).
With `CCC/C=N/O`, the Potency result in [1], in test [2], in test [8], in [5], in [6] and in [7] was “inactive” throughout. In addition, the molecule was classed as inactive in test [3].
Regarding `O=[N+]([O-])c1ccc(Nc2ccccc2)cc1`, the Potency entry in [1], in test [10], in [6] and in test [7] was “inactive” in each case. Further, the molecule was classed as inactive in test [3]. In addition, the Potency in [8] is 80 µM (active); in [5] it was 24.7 µM (active) and 19.5 µM (active). The activity change, positive = activation in test [4] (at 92.4 µM (top of the series)) is -30.2% (inactive) and -27.4% (inactive).
Regarding `CC(C)(O)C(=O)Nc1ccc([N+](=O)[O-])c(C(F)(F)F)c1`, the Potency entry in test [1], in test [6] and in test [7] was “inactive” each time. Besides, in test [3], the call was inactive. The Potency in test [8] is 57.8 µM (active) and 73.6 µM (active); in test [5], 25.1 µM (active) and 16 µM (active). Moreover, the results for the activity change, positive = activation in test [4] (at 42.5 µM (top of the series)) and in test [4] (at 92.4 µM (top of the series)) were -39.6% (inactive) and -47.4% (inactive), respectively.
`CCC1(c2ccc(N)cc2)CCC(=O)NC1=O` (configuration not stated): the Potency entry in test [1], in test [2], in test [8], in [5], in test [6] and in test [7] was “inactive” each time. In addition, the activity change, positive = activation in test [4] (at 42.5 µM (top of the series)) was 5.08% (inactive); in [4] (at 92.4 µM (top of the series)), -19.8% (inactive).
Turning to `Oc1ccc(Cl)cc1Cc1ccccc1`, the Potency was 49.6 µM (active) and inactive in test [1]; 89.8 µM (active) and 81 µM (active) in test [8]; “inactive and 49.6 µM (active)” in test [10]; 21.9 µM (active) and 19.7 µM (active) in test [5]. The Potency result in test [2], in [6] and in test [7] was “inactive” each time.
Take `CCNCC`: the Potency result in test [1], in test [8], in test [9], in test [5], in test [6] and in test [7] was “inactive” each time. The molecule was classed as inactive in test [3]. For the same molecule, in test [4] (at 92.4 µM (top of the series)), the activity change, positive = activation was 1.09% (inactive) and 1.12% (inactive).
In the case of `CNC(=S)S`, the Potency entry in test [1], in test [2], in test [8], in test [5], in [6] and in [7] was “inactive” in each case. Also, in test [3], the call was inactive.
Turning to `CC(C)=CC1C(C(=O)OCc2cccc(Oc3ccccc3)c2)C1(C)C` (configuration not stated), the Potency result in test [1], in [2], in [9], in test [5], in test [6] and in test [7] was “inactive” in each case. Moreover, in [3], the outcome was inactive. In addition, the activity change, positive = activation in test [4] (at 42.5 µM (top of the series)) was -0.963% (inactive); in test [4] (at 92.4 µM (top of the series)), -0.843% (inactive).
For the molecule `COc1ccc(C=O)cc1OC`, the Potency entry in test [1], in [8], in test [10], in [5], in [6] and in test [7] was “inactive” in each case. Moreover, the outcome in [3] was inactive. Moreover, the activity change, positive = activation in test [4] (at 92.4 µM (top of the series)) was -3.94% (inactive) and -4.02% (inactive).
For the molecule `C[C@]12CC[C@H]3[C@@H](CCC4=CC(=O)CC[C@@H]43)[C@@H]1CC[C@@H]2O`, the Potency result in test [1], in test [8], in [10], in test [5], in test [6] and in test [7] was “inactive” throughout. Further, in test [2], the Potency was 99.8 µM (active). The outcome in test [3] was inactive.
